The source of these data is PMC5540273 (PLoS ONE, 2017).

Test systems include DAPK2; DAPK3; DDR1; DDR2; DMPK.
Conditions in all cases: n = 1
A further test concerns T1, DCAMKL1.
T1 construct: gene DCLK1

In another test the test system is T2, DCAMKL2.
T2 construct: gene DCLK2

For another test, the system named is T3, DCAMKL3.
T3 construct: gene DCLK3

In a further test the test system is T4, DLK.
T4 construct: gene MAP3K12

The next test has as its system T5, DMPK2.
T5 construct: gene CDC42BPG

[1] abbreviates: concentration: 1 μM, replicates: in singlicate.

Where two headings read alike, the source gives them in different places.
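Further: KINOMEscan kinase panel screen.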

Turning to `CC(=O)Nc1nc2cnc(Nc3cc(NC(=O)c4cccc(CCC#N)c4)ccc3C)nc2s1`, the “%Inh” value with DAPK2 (setting [1]) worked out at 6%; in the test with DAPK3 (setting [1]), 8%; with DCAMKL1 (setting [1]) it was 12%; in the test with DCAMKL2 (setting [1]), 13%; in the test on DCAMKL3 (setting [1]), 12%; in the test with DDR1 (setting [1]) it was 100%. Besides, the “%Inh” value in the test with DDR2 (setting [1]) is on record as 86%; with DLK (setting [1]) it was 0%; in the test on DMPK2 (setting [1]), 3%; in the test on DMPK (setting [1]), 12%.

In the case of `Cc1ccc(NC(=O)Nc2cc(C(C)(C)C)nn2-c2ccccc2)cc1` [GSK1014915], the “%Inh” value in the test with DAPK2 (setting [1]) is 0%; with DAPK3 (setting [1]), 18%; in the test on DCAMKL1 (setting [1]), 2%; in the test with DCAMKL2 (setting [1]), 25%; with DCAMKL3 (setting [1]), 5%; with DDR1 (setting [1]), 90.7%. The “%Inh” value with DDR2 (setting [1]) came to 88%; in the test on DLK (setting [1]), 18%; with DMPK2 (setting [1]) it was 0%; in the test with DMPK (setting [1]), 3%.

Regarding `CS(=O)(=O)c1ccc(-c2nc3n(c2-c2ccncc2)CCC3)cc1` [SKF-105942], the “%Inh” value in the test on DAPK2 (setting [1]) came to 0%; with DAPK3 (setting [1]), 22%; in the test on DCAMKL1 (setting [1]), 21%; with DCAMKL2 (setting [1]), 13%; in the test with DCAMKL3 (setting [1]), 20%; with DDR1 (setting [1]), 0%. The “%Inh” value with DDR2 (setting [1]) is 7%; in the test with DLK (setting [1]) it was 0%; in the test on DMPK2 (setting [1]), 0%; in the test on DMPK (setting [1]), 0%.

Regarding `Cc1ccc(NC(=O)Nc2cccc(C(F)(F)F)c2)cc1` [GSK955403], the “%Inh” value was 3% in the test with DAPK2 (1 µM); 24% in the test with DAPK3 (1 µM); 0% in the test with DCAMKL1 (1 µM); 0% in the test with DCAMKL2 (1 µM); 13% in the test on DCAMKL3 (1 µM); 43% in the test with DDR1 (1 µM). The “%Inh” value in the test on DDR2 (1 µM) is recorded as 65%; with DLK (1 µM), 0%; with DMPK2 (1 µM), 0%; with DMPK (1 µM) it was 0%.

In the case of `CC(C)(C)c1ccc(C(=O)Nc2cn3cc(-c4cccnc4)ccc3n2)cc1`, the “%Inh” value in the test on DAPK2 (setting [1]) was 13%; in the test with DAPK3 (setting [1]), 8%; in the test on DCAMKL1 (setting [1]), 45%; with DCAMKL2 (setting [1]) it was 12%; in the test with DCAMKL3 (setting [1]), 25%; in the test with DDR1 (setting [1]), 24%. For the same compound, the “%Inh” value was 0% in the test on DDR2 (setting [1]), 0% with DLK (setting [1]), 17% in the test on DMPK2 (setting [1]) and 5% in the test on DMPK (setting [1]).

For the compound `COc1ccc(Nc2nccc(-c3cccc(NC(=O)c4cc5cc(F)ccc5[nH]4)c3)n2)cc1` [GSK1229782], the “%Inh” value in the test with DAPK2 (setting [1]) was 11%; in the test with DAPK3 (setting [1]), 6%; in the test on DCAMKL1 (setting [1]), 4%; in the test on DCAMKL2 (setting [1]), 0%; with DCAMKL3 (setting [1]) it was 4%; with DDR1 (setting [1]), 0%. Besides, the “%Inh” value with DDR2 (setting [1]) is 39%; with DLK (setting [1]) it was 37%; in the test with DMPK2 (setting [1]), 13%; with DMPK (setting [1]) it was 25%.

As for `Fc1cc(Cl)ccc1Nc1ccnc2cc(-c3ccc(CN4CCCCC4)o3)ccc12` [GW560116], the “%Inh” value is reported as 0% in the test with DAPK2 (setting [1]); 25% in the test on DAPK3 (setting [1]); 0% with DCAMKL1 (setting [1]); 14% in the test on DCAMKL2 (setting [1]); 0% with DCAMKL3 (setting [1]); 27% with DDR1 (setting [1]). Besides, the “%Inh” value in the test with DDR2 (setting [1]) is recorded as 36%; with DLK (setting [1]) it was 36%; in the test with DMPK2 (setting [1]) it was 0%; with DMPK (setting [1]), 0%.

Take `Cn1ccc2ncnc(Oc3ccc(NC(=O)Nc4ccccc4)cc3)c21`: the “%Inh” value with DAPK2 (setting [1]) is on record as 0%; in the test on DAPK3 (setting [1]), 0%; in the test on DCAMKL1 (setting [1]) it was 23%; in the test on DCAMKL2 (setting [1]) it was 0%; in the test on DCAMKL3 (setting [1]), 0%; in the test with DDR1 (setting [1]) it was 63%. Besides, the “%Inh” value in the test with DDR2 (setting [1]) was determined as 74%; with DLK (setting [1]), 0%; with DMPK2 (setting [1]), 0%; in the test on DMPK (setting [1]) it was 0%.

Take `O=C(Nc1ccc2c(c1)OCO2)NC1CCN(c2ccnc(Nc3ccc(F)cc3)n2)C1` (stereo not drawn) [GSK1379724]: the “%Inh” value with DAPK2 (setting [1]) was 0%; in the test on DAPK3 (setting [1]), 0%; in the test on DCAMKL1 (setting [1]), 0%; in the test on DCAMKL2 (setting [1]) it was 7%; in the test on DCAMKL3 (setting [1]) it was 32%; in the test on DDR1 (setting [1]), 0%. Besides, the “%Inh” value in the test on DDR2 (setting [1]) turned out to be 52%; in the test on DLK (setting [1]), 24%; in the test on DMPK2 (setting [1]), 9%; in the test with DMPK (setting [1]), 0%.

In the case of `Cc1c(O)cccc1Nc1ccnc2ccc(C(F)(F)F)cc12.Cl` [GW466413], the “%Inh” value is 0% in the test on DAPK2 (setting [1]); 0% in the test on DAPK3 (setting [1]); 0% with DCAMKL1 (setting [1]); 0% in the test on DCAMKL2 (setting [1]); 0% in the test on DCAMKL3 (setting [1]); 16% with DDR1 (setting [1]). In addition, the “%Inh” value is reported as 24% in the test with DDR2 (setting [1]), 43% in the test with DLK (setting [1]), 0% in the test with DMPK2 (setting [1]) and 0% in the test on DMPK (setting [1]).

As to `Fc1cc(Cl)ccc1Nc1ccnc2cc(I)ccc12` [GW551191], the “%Inh” value in the test on DAPK2 (setting [1]) worked out at 0%; in the test on DAPK3 (setting [1]), 9%; with DCAMKL1 (setting [1]), 15%; with DCAMKL2 (setting [1]), 0%; with DCAMKL3 (setting [1]), 0%; in the test with DDR1 (setting [1]), 33%. The “%Inh” value with DDR2 (setting [1]) turned out to be 8%; with DLK (setting [1]), 27%; in the test with DMPK2 (setting [1]), 8%; in the test with DMPK (setting [1]) it was 21%.

`Fc1cccc(COc2nnc(-c3ccc4c(c3)CCO4)o2)c1`: the “%Inh” value came out at 0% with DAPK2 (setting [1]); 0% in the test on DAPK3 (setting [1]); 9% with DCAMKL1 (setting [1]); 0% in the test with DCAMKL2 (setting [1]); 0% in the test with DCAMKL3 (setting [1]); 0% with DDR1 (setting [1]). The “%Inh” value is 12% in the test on DDR2 (setting [1]), 0% in the test with DLK (setting [1]), 0% in the test on DMPK2 (setting [1]) and 0% in the test with DMPK (setting [1]).

As to `COc1cccc(NC(=O)NC2CCN(c3ccnc(Nc4ccc(F)cc4)n3)C2)c1` (stereo not drawn) [GSK1379721], the “%Inh” value in the test on DAPK2 (setting [1]) was 0%; with DAPK3 (setting [1]), 2%; in the test with DCAMKL1 (setting [1]), 11%; in the test with DCAMKL2 (setting [1]) it was 2%; in the test on DCAMKL3 (setting [1]), 0%; in the test on DDR1 (setting [1]) it was 17%. The “%Inh” value stood at 38% in the test on DDR2 (setting [1]), 0% with DLK (setting [1]), 13% with DMPK2 (setting [1]) and 0% in the test with DMPK (setting [1]).

In the case of `COc1cc(Nc2nccc(N3CCC(NC(=O)Nc4cc(C)ccc4C)C3)n2)cc(OC)c1OC` (stereo not drawn) [GSK1379762], the “%Inh” value with DAPK2 (setting [1]) was 0%; with DAPK3 (setting [1]), 7%; in the test on DCAMKL1 (setting [1]), 0%; in the test with DCAMKL2 (setting [1]) it was 12%; in the test on DCAMKL3 (setting [1]) it was 0%; in the test on DDR1 (setting [1]), 43%. The “%Inh” value in the test on DDR2 (setting [1]) was 10%; with DLK (setting [1]) it was 30%; with DMPK2 (setting [1]) it was 22%; with DMPK (setting [1]), 0%.

Consider `Clc1cc(Cl)cc(Nc2ccnc(Nc3cc(Cl)cc(Cl)c3)n2)c1` [GSK175726], for which the “%Inh” value in the test with DAPK2 (setting [1]) is 19%; in the test with DAPK3 (setting [1]), 23%; in the test with DCAMKL1 (setting [1]), 0%; in the test on DCAMKL2 (setting [1]), 0%; with DCAMKL3 (setting [1]), 0%; in the test with DDR1 (setting [1]) it was 6%. Besides, the “%Inh” value with DDR2 (setting [1]) turned out to be 24%; in the test with DLK (setting [1]), 11%; in the test on DMPK2 (setting [1]) it was 18%; with DMPK (setting [1]) it was 0%.

With `Nc1nc(-c2nccs2)c(-c2ccnc3ccccc23)s1` [GW693542], the “%Inh” value was found to be 0% in the test on DAPK2 (setting [1]); 10% in the test with DAPK3 (setting [1]); 13% with DCAMKL1 (setting [1]); 0% in the test with DCAMKL2 (setting [1]); 6% in the test on DCAMKL3 (setting [1]); 9% in the test with DDR1 (setting [1]). For the same compound, the “%Inh” value with DDR2 (setting [1]) came out at 5%; in the test on DLK (setting [1]), 33%; in the test with DMPK2 (setting [1]), 6%; in the test on DMPK (setting [1]), 100%.

With `COc1cc2nccc(Nc3ccc(NC(=O)c4ccc(C)cc4)c(O)c3)c2cc1OC.Cl` [GW440132], the “%Inh” value was determined as 8% in the test with DAPK2 (setting [1]); 19% in the test with DAPK3 (setting [1]); 8% with DCAMKL1 (setting [1]); 7% with DCAMKL2 (setting [1]); 16% in the test with DCAMKL3 (setting [1]); 0% in the test on DDR1 (setting [1]). The “%Inh” value with DDR2 (setting [1]) is recorded as 5%; in the test on DLK (setting [1]), 6%; with DMPK2 (setting [1]), 0%; with DMPK (setting [1]) it was 0%.

As for `COc1ccc(C2=C(Nc3cccc(C(=O)O)c3)C(=O)NC2=O)cc1` [SB-390765], the “%Inh” value in the test with DAPK2 (setting [1]) is 5%; in the test with DAPK3 (setting [1]) it was 0%; in the test with DCAMKL1 (setting [1]), 32%; in the test on DCAMKL2 (setting [1]), 0%; with DCAMKL3 (setting [1]), 0%; in the test with DDR1 (setting [1]), 0%. Also, the “%Inh” value in the test on DDR2 (setting [1]) came to 19%; in the test on DLK (setting [1]) it was 0%; in the test on DMPK2 (setting [1]), 12%; in the test with DMPK (setting [1]), 4%.
